This is part of a sample that, as a whole, favours compounds with a hit. Of some 79,000 tested, about 15% had one in any assay. Unmarked numbers belong to inactive results. Activity calls are given as the source filed them. Cut-off read from the data, not from the text of the source: active = growth inhibition above about 70%; inactive = the rest.

This test is described as follows: NCI Yeast Anticancer Drug Screen. Data for the sgs1 mgt1 strain (AID 161).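 Note: 0% = growth of cultures given vehicle only.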 The following applies: S. cerevisiae sgs1 mgt1 strain, at 50.0 µM, active compounds read high. Put shortly:
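Test agents were incubated with a DNA-repair-mutant yeast strain. Growth was then read and compared against vehicle-treated controls.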
Turning to `CN(CCc1ccccn1)C(=S)N/N=C/c1ccccn1`, the growth inhibition is 91% (active).

Turning to `CC(C)CC(C)N=C1CC2CCC1(C)C2(C)C` (stereo not drawn), the growth inhibition is -3.35%.

Turning to `COC1OC(OC)c2cc([N+](=O)[O-])ccc21` (stereo not drawn), the growth inhibition is 18.1%.

Regarding `CCC(=O)c1ccc(OC(=O)Nc2ccc(Cl)cc2[N+](=O)[O-])cc1`, the growth inhibition is 38.5%.

Regarding `CCCCCCC(=O)CC1(C(=O)OC)NC(=S)NC(=O)C1C#N` (stereo not drawn), the growth inhibition is -1.55%.

`CCCCCC[N+]12CC=C3COC(=O)C(C)(O)C(C)(O)C(C)C(=O)OC(CC1)C32` (stereo not drawn): the growth inhibition was -0.25%.

Regarding `Cc1cc(C)[n+](C)c(/C=C/c2ccc([N+](=O)[O-])cc2)n1`, the growth inhibition was 15.6%.

Turning to `CC1(c2ccccc2)SCCS1`, the growth inhibition is -7.7%.

`COC(=O)c1ccc(O)c(CN(C)C)c1`: the growth inhibition is 6.6%.

For `Cc1ccc(CO)cc1`, the growth inhibition was 21.9%.

Regarding `NC(=S)N/N=C/c1ccccc1S(=O)(=O)O`, the growth inhibition was -9.75%.

Regarding `NC(=O)C(F)(F)C(F)(F)C(N)=O`, the growth inhibition was -15%.

For `COc1ccc(SC(N(C)C)=[N+](C)C)cc1`, the growth inhibition was 7.1%.

Turning to `CCCCc1c(O)nc(NCCCC(N)C(=O)O)[nH]c1=O` (stereo not drawn), the growth inhibition is -7.2%.

`CN(C)CCC(O)(c1ccccc1)C(O)(CCN(C)C)c1ccccc1` (stereo not drawn): the growth inhibition is -8.45%.

In the case of `Oc1ccc2ccccc2c1-c1c(OC(c2ccccc2)c2ccccc2)ccc2ccccc12`, the growth inhibition is 0.2%.

In the case of `CN1CCC(C[CH2][Sn]([c]2ccccc2)([c]2ccccc2)[c]2ccccc2)CC1`, the growth inhibition was 50.7%.

Turning to `O=C(c1c(F)c(F)c(F)c(F)c1F)n1c(=O)[nH]c2ccccc21`, the growth inhibition is -10.2%.

Values taken from PubChem BioAssay (NCI).
